Assay results: PubChem BioAssay AID1347076 (National Center for Advancing Translational Sciences (NCATS), 2019)
Hit rate of the full screen: of about 400,000 compounds, about 13,000 (3.2%) were called active. Where a call stands in place of a potency, no number is given. Not shown: some 18% with an inconclusive outcome. The sample holds actives, similar compounds and a random draw of the others, so the mix is not that of the screen. Calls come from the whole dose curve; as a rule, active = well fitted cell-killing curve with a large enough effect; inconclusive = small, poorly fitted or top-dose-only effect, or effect the other way; inactive = flat fitted curve, though single readings scatter.

Test: qHTS assay for MDR1-selective chemotherapeutics: Primary screen using the drug-selected MDR subline cells KB-V1; note: nearly all actives have a fitted effect of over 60% in size
Conditions: KB-V1 MDR cells viability, CellTiter-Glo, 72 h; series mostly up to 46.1 µM
From the text: A prime difficulty in effectively treating cancer is the development of cellular resistance to multiple structurally unrelated anticancer drugs, a phenomenon known as multidrug resistance (MDR). […] Numerous strategies to overcome P-gp-mediated MDR have been explored, including the design of drugs that evade recognition and efflux, and development of inhibitors to block efflux and restore drug accumulation. […] An alternative approach is to exploit resistance by identifying drugs that target MDR cells over the non-resistant parental cells from which they were selected. […] The development of MDR1-selective agents represents a new strategy for resolving multidrug resistance, as it remains a long-standing clinical challenge for cancer chemotherapy.
Our goal is to identify compounds that selectively kill P-gp-expressing MDR cells. We will identify MDR1-selective compounds by comparing toxicity of compounds in the screening library against parental, drug-naive (KB-3-1) adenocarcinoma cells as well as their drug-selected MDR sub-line (KB-V1). The differential toxicity of compounds against these two cell lines will be used to identify MDR1-selective compounds, whose cytotoxicity is potentiated, rather than diminished, by P-gp expression. This assay will be utilized to conduct a quantitative high-throughput screen (qHTS) in collaboration with the NIH Chemical Genomics Center to identify selective agents, and probe hits arising from the screen will be validated using secondary assays and characterized through a well-established follow-up research program. This screen was run against the entire NCGC library collection of about 400,000 compounds.
NIH Molecular Libraries Probe Production Network [MLPCN]
NIH Chemical Genomics Center [NCGC]
PI: Michael Gottesman, National Cancer Institute, NIH
Briefly, 5 microL of media containing either KB-V1 cells (columns 1-2, 4-48) are dispensed into Greiner white, treated solid-bottom 1536-well assay plates (media-only control is added to column 3). Compounds are then transferred via Kalypsys pin tool equipped with 1536-pin array (10 nL slotted pins, V&P Scientific, San Diego, CA). Following addition of compound, the plates are incubated at 37 degrees C for 72 hours. CellTiter-Glo (2.5 µL/well) is then added, and the plates are read in a ViewLux reader (Perkin-Elmer, clear luminescence filter, 1 second exposure, 1x binning) following a 10 minute incubation. All cells are dispensed in DMEM phenol-red free media containing 10% FBS.
Library plates were screened starting from the lowest and proceeding to the highest concentration. Vehicle-only plates, with DMSO being pin-transferred to columns 5-48, will be inserted uniformly at the beginning and the end of each library in order to monitor and record any shifts in the background, which can be affected by reagent dispensers or loss in enzyme activity over time. Screening data will be corrected, normalized, and concentration-effect relationships will be derived by using publicly-available NCGC, NCATS curve fitting algorithms (http://ncgc.nih.gov/pub/openhts).
Potency is the fitted concentration of half-maximal effect.

Compound	Potency
O=C(Nc1cccc2ccccc12)N1CCC2(CC1)OCCO2	inactive
O=c1c2ccccc2[nH]c(=S)n1-c1cccc(Cl)c1	inactive
Oc1ccc2c3c1OC1[C@H](O)CC[C@@]4(O)[C@@H](C2)N(CC2CC2)CC[C@]314 (stereo partly specified)	inactive
Cn1cc(C(=O)OCC(=O)N2CCCC2)c2ccccc21	23.1 µM (active)
O=C(c1cc2nc(-c3ccccc3)cc(-c3ccccc3)n2n1)N1CCC2(CC1)OCCO2	25.9 µM (active)
Nc1ccc(Cc2ccc(N)c(Cl)c2)cc1Cl	inactive
Cc1c(Oc2cc(NN3CCCCC3)c([N+](=O)[O-])cc2[N+](=O)[O-])cccc1[N+](=O)[O-]	inactive
CCC(C)n1c(O)c(/C=N/Nc2nc3c(c(=O)n(C)c(=O)n3C)n2C)c(=O)[nH]c1=S (stereo unspecified)	inactive
CCCCCCCCCCCCn1ccc(=N)cc1	8.2 µM (active)
C[C@]12CCC3C(CC[C@H]4C[C@@H](O)CC[C@]34C)C1CC[C@@H]2O (stereo partly specified)	inactive
NC(=O)Cn1cc(C(=O)c2ccccc2F)c2ccccc21	inactive
c1ccc2c(c1)[I+]c1ccccc1-2	16.4 µM (active)
CC(=O)Nc1ccccc1C(=O)OCC(=O)c1cccc2ccccc12	inactive
COC(=O)C1=C(c2ccc(F)cc2OCc2ccccc2)C[C@@H]2CC[C@H]1N2C(=O)NCc1ccc(OC)c(OC)c1	inactive
Cc1cc(-c2ccc(N)c(C)c2)ccc1N	inactive
COc1cc(-n2c(=S)[nH]c3ccc(C)cc3c2=O)c(Cl)cc1Cl	9.2 µM (active)
CCC1(CC(C)c2ccccc2)C(=O)NC(=O)NC1=O (stereo unspecified)	inactive
CC1CC=CCC12C(=O)NC(=S)NC2=O (stereo unspecified)	inactive
COc1cc(C(c2c(O)c3ccccc3oc2=O)c2c(C)n(C)n(-c3ccccc3)c2=O)ccc1O (stereo unspecified)	inactive
O=C(CN1CCCCC1)Nc1ccc(Br)cc1C(=O)c1ccccc1Cl	inactive
Cc1cc(C(=O)OCC(=O)Nc2c(F)cccc2F)c(C)n1C1CC1	inactive

Compound	Potency
CCCCCn1c(=O)c(C(=O)NCc2ccccc2)c(O)c2ccccc21	inactive
C[C@]12CCC3C(CC[C@H]4C[C@@H](O)CC[C@]34C)C1C[C@@H](O)[C@H]2O (stereo partly specified)	inactive
CC(=O)C1(O)CCC2C3CCC4=C(Cl)C(=O)CCC4(C)C3CCC21C (stereo unspecified)	inactive
COC(=O)[C@@H]1C(OC(=O)c2ccccc2)CC2CCC1N2C (stereo partly specified)	inactive
O=C(NC1CCCCC1)N1Cc2cc(N3CCCCC3)ccc2-n2nncc2C1	inactive
CCn1cc(CN2CCCC(C(=O)c3cccc(C(F)(F)F)c3)C2)cn1 (stereo unspecified)	inactive
O=C(COC(=O)c1ccccc1)Nc1ccc(Cl)cc1C(=O)c1ccccc1	inactive
COC(=O)N1C(c2ccccc2)C1c1ccccc1 (stereo unspecified)	inactive
Cc1ccc(N2C(=O)NC(=O)C(CCc3ccncc3)(Cc3cccc(Cl)c3Cl)C2=O)cc1 (stereo unspecified)	inactive
CC(C)CN1Cc2cc(N3CCCCC3)ccc2-n2nncc2C1	inactive
COC(=O)C1=C(c2ccc(F)cc2OCc2ccccc2)C[C@@H]2CC[C@H]1N2C(=O)NCc1ccc(C(C)(C)C)cc1	inactive
CSCCC(c1nnnn1C(C)(C)C)N1CCC(n2c(=O)[nH]c3ccccc32)CC1 (stereo unspecified)	inactive
ClC(Cl)(Cl)c1ccccc1	inactive
CC=C(C)C(=O)OC1CCN2CC=C(COC(=O)C(O)(C(C)OC)C(C)(C)O)C12 (stereo unspecified)	inactive
COC(=O)CN(CCCl)P1(=O)OCCCN1CCCl (stereo unspecified)	inactive
CC(=O)NC(=O)NC(C)Cc1ccccc1 (stereo unspecified)	inactive
CC1CNCCN1c1ccc(Cl)cc1 (stereo unspecified)	inactive
O=C1NC(=O)C(CCOc2ccccc2)(CCc2ccccc2)C(=O)N1	inactive
C/C(CCc1c[nH]c2ccccc12)=N\O	inactive
C=C(C)C1(CCCC)C(=O)NC(=S)NC1=O	inactive
CC12CCC(O)CC1CCC1C2CCC2(C)C(C(=O)CC(O)C(F)(F)F)CCC12 (stereo unspecified)	23.1 µM (active)

Compound	Potency
C[C@]12CC[C@H](O)C[C@H]1CC[C@@H]1C2CC[C@]2(C)[C@@H](C3=CC(=O)OC3)[C@@H](O)C[C@]12O (stereo partly specified)	6.51 µM (active)
Cc1ccc(S(=O)(=O)N(C)c2ccc(C(=O)NCC3(N(C)C)CCCCC3)cc2)cc1	inactive
CC1CCCN1CCC(C(N)=O)(c1ccccc1)c1ccccc1 (stereo unspecified)	inactive
O=c1[nH]c2ccccc2n1C1CCN(C(c2ccccc2)c2nnnn2Cc2ccccc2)CC1 (stereo unspecified)	18.4 µM (active)
O=c1[nH]c2ccccc2n1C1CCN(C(c2ccnc3ccccc23)c2nnnn2Cc2ccccc2)CC1 (stereo unspecified)	inactive
OCC#CC[N+]1(CC#Cc2ccccc2)CCCC1	inactive
Cc1ccc(OC(=O)N(C)C[C@@H]2OCc3cnnn3CCCC(=O)N([C@H](C)CO)C[C@@H]2C)cc1	inactive
CC1C2Cn3c(nc4ccccc43)C1N(C)O2 (stereo unspecified)	inactive
O=C(CCC(=O)N1C[C@H]2C[C@@H](C1)c1cccc(=O)n1C2)NCc1ccccc1C(F)(F)F	inactive
CC(=O)OC1C2(CC3N4C(=O)C5(CO)SSC4(CC31O)C(=O)N5C)OC(C)C(C)(C)C2=O (stereo unspecified)	2.31 µM (active)
CCCCn1c(O)c(C(CC)=NCc2ccco2)c(=O)[nH]c1=O	20.6 µM (active)
O=C(CCN1CCCCC1)NCC(=O)Nc1ccc(Br)cc1C(=O)c1ccccc1	18.4 µM (active)
CCN1C(=O)NC(=O)C2(CCCC2)C1=O	inactive
COC(=O)C1=C(c2cc3ccccc3s2)C[C@@H]2CC[C@H]1N2C(=O)NCCO	inactive
CCOC(=O)c1c(-c2ccccc2)oc2ccc(OC(=O)N(C)C)cc12	16.4 µM (active)
CC(=NCC1CCCO1)c1c(O)n(-c2ccccc2)c(=O)[nH]c1=O (stereo unspecified)	inactive
COC(=O)C1=C(c2ccc(OCc3ccccc3)cc2)C[C@@H]2CC[C@H]1N2C(=O)NCc1cccc(F)c1	7.31 µM (active)
O=C1C2CCN(CC2)C1(CO)CO	inactive
CC(Cc1ccccc1)NCCC(c1ccccc1)c1ccccc1 (stereo unspecified)	14.6 µM (active)
COC(=O)C(O)(c1ccc(NC(=O)c2ccco2)c(OC)c1)C(F)(F)F (stereo unspecified)	inactive
CC(CC(C#N)(c1ccccc1)c1ccccc1)N1CCCCC1 (stereo unspecified)	inactive

Compound	Potency
CCCCCCN=C(CC)c1c(O)n(CCCC)c(=O)[nH]c1=O	5.17 µM (active)
O=c1c2ccccc2nc(CBr)n1-c1ccc(Cl)cc1	inactive
C[N+]12CN3CN(CN(C3)C1)C2	inactive
Cc1ncoc1C(=O)NCC1=C(c2cccc3ccccc23)C[C@@H]2CC[C@H]1N2Cc1ccco1	inactive
O=C(c1ccccc1[N+](=O)[O-])N1CCC2(CC1)OCCO2	inactive
O=C1CC(=O)N(Cc2ccccc2)C(=O)N1CCCCCCN1C(=O)CC(=O)N(Cc2ccccc2)C1=O	inactive
CN(C)CCCN=Cc1c(O)n(Cc2ccco2)c(=O)[nH]c1=O	inactive
c1cc2c(cc1C1OCC3C(c4ccc5c(c4)OCO5)OCC13)OCO2 (stereo unspecified)	inactive
O=P(OC1=CCCCC1)(c1ccccc1)c1ccccc1	inactive
Cc1cccc(OP(=O)(Oc2cccc(C)c2)OC(c2ccccc2)C(F)(F)F)c1 (stereo unspecified)	inactive
Cn1c(O)c(C(=Nc2ccc(F)cc2)c2ccccc2)c(=O)n(C)c1=O	inactive
c1ccc(N2Cc3ccccc3-n3nncc3C2)nc1	inactive
N[C@@H](Cc1c[nH]c2ccccc12)c1nnc(SCc2c(F)cccc2Cl)o1	18.4 µM (active)
CN(C)C(=O)Oc1ccc2c(c1)O/C(=C\c1ccccc1)C2=O	inactive
C[N+]1(C)CCOC(O)(c2ccc(-c3ccc(C4(O)C[N+](C)(C)CCO4)cc3)cc2)C1 (stereo unspecified)	inactive
N#Cc1ccc(Cn2cc(C(=O)c3ccco3)c3ccccc32)cc1	18.4 µM (active)
CC(C)c1ccc(OCC(=O)N2CCCN(C)CC2)cc1	inactive
C[C@H]1CN([C@@H](C)CO)C(=O)CCCn2nncc2CO[C@H]1CN(C)C(=O)Oc1cccc2ccccc12	inactive
